Inconclusive results are not listed. Calls of active or inactive are those of the source. Unless noted, the call rests on the fitted dose curve; in most records, active means well fitted curve in the direction sought with a large enough effect; inconclusive means small, poorly fitted or top-dose-only effect, or another doubt; inactive means no such curve, though single readings can be large; an effect the other way counts as inactive or inconclusive.

Test [1] in a line: NCATS anti-infectives library activity on HEK293 viability as a counter-qHTS vs the C. elegans viability qHTS (AID 1745854).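 Further: HEK293 cells exposed to compounds for 24 hr before the viability read.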 Further: potency means the concentration at half of the fitted maximal effect. Summed up: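 Cytotoxicity in human HEK293 cells is measured by ATP-dependent CellTiter-Glo luminescence following a 24 hr incubation with titrated library compounds at 37C. Top final concentration is 41.7 uM.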
Background: qHTS replaces the single test concentration by a dilution series.

The nature of test [2]: NCATS anti-infectives library activity on the primary C. elegans qHTS viability assay (AID 1745855; calls by dose curve; further: potency means the concentration at half of the fitted maximal effect). The method, boiled down:
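Viability is taken from GFP fluorescence of PE254-GFP-FLuc C. elegans imaged by laser cytometry over 7 days. Ten L1 worms per well grow at 21 °C on TOP10 E. coli capsules with titrated compound; levamisole marks toxicity.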

A short description of test [3]: Viability counterscreen for agonist of constitutive androstane receptor (CAR) against the NCATS DSHEA and TCM libraries (AID 1794838).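 Further: HepG2 cells with CYP2B6 reporter and hCAR plus 0.75 µM PK11195 antagonist; cells exposed to compound for 24 h; 0% is about no effect.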 Summed up:
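Multiplexed counterscreen: after 24 h compound exposure with 0.75 uM PK11195, HepG2-CYP2B6-hCAR viability was quantified fluorimetrically (CellTiter-Fluor, 405/540 nm) prior to the ONE-Glo luciferase read.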
(A counterscreen serves to expose hits that act by an unwanted route or on another target.)

A short description of test [4]: HepG2 viability counterscreen (readout 2: ATP content) against the NCATS DSHEA and TCM libraries (AID 1794840).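 Further: HepG2 cells exposed to substances for about 24 h; 0% is about no effect.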 The method, boiled down: (§1)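 After HepG2 cells attach for ~4 h, substances are added and incubated ~24 h at 37C, 5% CO2. GF-AFC fluorescence then CellTiter-Glo luminescence give protease and ATP readouts.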
The nature of test [5]: HepG2 viability counterscreen (readout 1: protease activity) against the NCATS DSHEA and TCM libraries (AID 1794841).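 Further: cells exposed to compounds for about 24 h before the protease read; 0% is about no effect.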 The method, boiled down:
as §1

Test [6] concerns the target Cytochrome P450 3A4 (Homo sapiens) (UniProt P08684). The test is described as follows: qHTS Assay for Activators of Cytochrome P450 3A4 (AID 885). Further: nearly all actives have a fitted effect of over 65% in size. The method, boiled down: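 Quantitative HTS format: compounds preincubated with 20nM human CYP3A4 and Luciferin-PPXE substrate at KM, reaction started by NADPH regeneration, stopped after 60 min, luciferase luminescence read 20 min later.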

The target in test [7] is DNA dC->dU-editing enzyme APOBEC-3G (Homo sapiens) (UniProt Q9HC16). Kind of test: qHTS for inhibitors of Vif-A3G interactions: Validation (AID 588379). Further: 0% is about no effect. Summed up: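 HeLa cells stably expressing Vif and A3G-eYFP, 700 cells/well, incubated overnight at 37 deg C, then exposed to compound overnight at 37 deg C. Inhibition of Vif-mediated degradation read as increased yellow fluorescence (Ex 488/Em 500-530) by laser-scanning cytometry.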
Chain of DNA dC->dU-editing enzyme APOBEC-3G (Homo sapiens) (Q9HC16 whole entry, looked up): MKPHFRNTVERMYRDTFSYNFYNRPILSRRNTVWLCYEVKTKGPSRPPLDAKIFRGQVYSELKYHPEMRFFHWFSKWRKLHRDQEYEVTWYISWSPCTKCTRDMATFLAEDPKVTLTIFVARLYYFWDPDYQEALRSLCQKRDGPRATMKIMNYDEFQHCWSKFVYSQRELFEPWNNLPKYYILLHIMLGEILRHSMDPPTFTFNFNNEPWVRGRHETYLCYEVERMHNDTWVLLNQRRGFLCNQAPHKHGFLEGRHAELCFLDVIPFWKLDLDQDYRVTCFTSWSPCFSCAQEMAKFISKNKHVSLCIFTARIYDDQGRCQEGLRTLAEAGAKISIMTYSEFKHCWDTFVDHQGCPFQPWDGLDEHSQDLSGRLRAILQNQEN

Test [8] can be described thus: Confirmatory screen NINDS Rhodamine qHTS for Zika virus inhibitors (AID 1347161). Further: nearly all actives have a fitted effect of over 60% in size. Further: potency means the concentration at half of the fitted maximal effect.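 On activity change, negative = inhibition: purified Zika NS2B-NS3 protease with linked NS2B cofactor domain and Rhodamine110 peptide substrate; plate controls were no-inhibitor control for no effect and no-enzyme control for full effect.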 Summed up:
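Rhodamine110-peptide cleavage (1.5 µM substrate) by 25 nM linked NS2B-NS3 enzyme at pH 8.0 (Tris, Tween 20), after 15 min RT preincubation with compounds; 15-min fluorescence change normalized to controls and Hill-fitted.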

Test [9] relates to Zika virus NS2B-NS3 protease (linked). The test is described as follows: 384 well plate NINDS AMC confirmatory qHTS for Zika virus inhibitors (AID 1347163). Further: potency means the concentration at half of the fitted maximal effect; nearly all actives have a fitted effect of over 50% in size. The method, boiled down: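 Linked protease 5/30/60 nM final; cpds up to 1 mM final, ~15 min preinc. Substrate Ac-VKTGKR-AMC 30 microM final. RT, dark, 25 min; FI ex 355/em 460; normalized to no-enzyme/no-inhibitor ctrls.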

Test [10] deals with Zika virus NS2B-NS3 protease (linked construct). Kind of test: 384 well plate NINDS Rhodamine confirmatory qHTS for Zika virus inhibitors (AID 1347164). Further: nearly all actives have a fitted effect of over 65% in size. Further: potency means the concentration at half of the fitted maximal effect.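 On activity change, negative = inhibition: top concentration of the series differs between compounds; plate controls were no-inhibitor control for no effect and no-enzyme control for full effect.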 The method, boiled down:
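Cleavage of Ac-LKRR-Rhodamine 110 (10 microM final) by linked protease (final 5, 30 or 60 nM) was followed as fluorescence at 485/538 nm after 25 min, room temperature, dark. Compounds preincubated ~15 min.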

Test [11] deals with Rap guanine nucleotide exchange factor 3 (Homo sapiens) (UniProt O95398). Kind of test: Confirmatory qHTS for agonist of cAMP-regulated guanine nucleotide exchange factor 3 (EPAC1) (AID 1645881).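 Further: EPAC1 catalysed release of BODIPY-GDP from Rap1B seen as fluorescence loss; 100% = effect of cAMP agonist control; nearly all actives have a fitted effect of over 75% in size.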
The target of test [12] is Rap guanine nucleotide exchange factor 4 (Homo sapiens) (UniProt Q8WZA2). The test is described as follows: Confirmatory qHTS for agonist of cAMP-regulated guanine nucleotide exchange factor 4 (EPAC2) (AID 1645884).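 Further: nucleotide exchange releases bodipy-GDP from Rap1 and this lowers its fluorescence; on the % scale 0 is the no-effect control and ±100 the full control effect; nearly all actives have a fitted effect of over 65% in size.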
Chain of Rap guanine nucleotide exchange factor 4 (Homo sapiens) (Q8WZA2 whole entry, looked up): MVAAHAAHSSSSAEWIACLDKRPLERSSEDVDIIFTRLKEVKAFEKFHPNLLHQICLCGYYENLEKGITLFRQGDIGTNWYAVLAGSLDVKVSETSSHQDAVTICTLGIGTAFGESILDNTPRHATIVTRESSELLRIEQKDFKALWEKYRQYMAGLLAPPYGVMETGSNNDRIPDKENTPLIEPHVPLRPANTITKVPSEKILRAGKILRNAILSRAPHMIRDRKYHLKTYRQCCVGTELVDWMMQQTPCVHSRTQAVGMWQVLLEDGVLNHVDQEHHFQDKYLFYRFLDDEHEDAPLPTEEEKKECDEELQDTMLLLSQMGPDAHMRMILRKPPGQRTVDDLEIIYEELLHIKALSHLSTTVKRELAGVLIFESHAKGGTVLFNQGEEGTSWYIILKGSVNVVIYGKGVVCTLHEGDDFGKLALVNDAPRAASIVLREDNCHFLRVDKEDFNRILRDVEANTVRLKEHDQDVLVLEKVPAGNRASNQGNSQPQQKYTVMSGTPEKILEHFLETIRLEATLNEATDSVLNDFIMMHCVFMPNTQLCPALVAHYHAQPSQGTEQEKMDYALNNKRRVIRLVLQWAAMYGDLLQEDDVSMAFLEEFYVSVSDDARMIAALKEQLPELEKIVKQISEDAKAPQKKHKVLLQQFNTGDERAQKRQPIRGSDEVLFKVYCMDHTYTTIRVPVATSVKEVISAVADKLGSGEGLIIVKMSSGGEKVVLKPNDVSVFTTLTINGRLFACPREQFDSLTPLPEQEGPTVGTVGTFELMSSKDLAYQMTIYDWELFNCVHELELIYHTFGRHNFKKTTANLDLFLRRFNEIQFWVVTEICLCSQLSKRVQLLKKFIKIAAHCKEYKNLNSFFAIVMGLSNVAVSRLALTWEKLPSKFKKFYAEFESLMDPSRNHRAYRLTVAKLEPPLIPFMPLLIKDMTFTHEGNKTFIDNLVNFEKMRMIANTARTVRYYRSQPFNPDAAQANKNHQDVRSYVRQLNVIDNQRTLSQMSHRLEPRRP
Test [13] shares this target. The test is described as follows: Confirmatory qHTS for antagonist of cAMP-regulated guanine nucleotide exchange factor 4 (EPAC2) (AID 1645885). Further: on the % scale 0 is the no-effect control and ±100 the full control effect; nearly all actives have a fitted effect of over 25% in size.
Test [14] deals with Cytochrome P450 2D6 (Homo sapiens) (UniProt P10635). Kind of test: Cytochrome P450 family 2 subfamily D member 6 (CYP2D6) small molecule antagonists: luciferase biochemical (cell-free) qHTS assay (AID 1645840; active means well fitted curve in the direction sought with a large enough effect in the repeat runs; an effect the other way counts as inactive or inconclusive; further: nearly all actives have a fitted effect of over 55% in size; further: potency means the concentration at half of the fitted maximal effect; on activity change, negative = inhibition: on the % scale 0 is the no-effect control and ±100 the full control effect). Summed up:
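P450-Glo luminescent screen: recombinant CYP2D6 enzyme–proluciferin substrate mix preincubated with compound 10 min at room temperature, then NADPH regeneration added for 1 h at room temperature. Detection reagent added for 20 min; luciferin light read as relative luminescence units.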

Test [15] concerns the target Catechol O-methyltransferase (Homo sapiens) (UniProt P21964). The test is described as follows: Confirmatory Screen for Target Class Profiling of Small Molecule Inhibitors of Methyltransferases (AID 1745852; calls by dose curve; further: potency means the concentration at half of the fitted maximal effect). The settings on record: MTase-Glo luminescence, SAH detection, recombinant enzyme; measured here: COMT max response; stronger effect = lower value.
The target in test [16] is Guanidinoacetate N-methyltransferase (Homo sapiens) (UniProt Q14353). The test is described as above. The settings on record: MTase-Glo luminescence, SAH detection, recombinant enzyme; activity change, negative = inhibition: at 57.3 µM (top of the series).
Test [17] concerns the target Nicotinamide N-methyltransferase (Homo sapiens) (UniProt P40261). Described as above. The settings on record: MTase-Glo luminescence, SAH detection, recombinant enzyme; measured here: NNMT max response; stronger effect = lower value.
For test [18], the target named is Phenylethanolamine N-methyltransferase (Homo sapiens) (UniProt P11086). The test is described as above. The settings on record: MTase-Glo luminescence, SAH detection, recombinant enzyme; measured here: PNMT max response; stronger effect = lower value.
Chain of Phenylethanolamine N-methyltransferase (Homo sapiens) (P11086 whole entry, looked up): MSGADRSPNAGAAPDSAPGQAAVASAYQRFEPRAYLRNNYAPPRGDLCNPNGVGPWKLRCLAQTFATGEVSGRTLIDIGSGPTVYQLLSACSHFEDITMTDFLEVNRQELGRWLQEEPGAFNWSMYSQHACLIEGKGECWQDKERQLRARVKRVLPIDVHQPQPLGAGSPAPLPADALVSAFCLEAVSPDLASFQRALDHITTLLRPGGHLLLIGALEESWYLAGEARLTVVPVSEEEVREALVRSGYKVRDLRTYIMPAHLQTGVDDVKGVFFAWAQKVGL
The target in test [19] is Ubiquitin carboxyl-terminal hydrolase 1 (Homo sapiens) (UniProt O94782). Kind of test: Inhibitors of USP1/UAF1: Pilot qHTS (AID 504865).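 Further: rhodamine fluorescence freed from ubiquitin-rhodamine substrate followed over time; top concentration of the series differs between compounds; on the % scale 0 is the no-effect control and ±100 the full control effect; nearly all actives have a fitted effect of over 35% in size.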 The method, boiled down:
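Enzyme-free wells gave the negative control, while test wells held 1nM USP1/UAF1 preincubated with compound for 15 min at room temperature. Ub-Rho at 150nM final started the reaction, and fluorescence at 480/540 nm was recorded kinetically.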

Test [20] addresses Cytochrome P450 2C9 (Homo sapiens) (UniProt P11712). Kind of test: Cytochrome P450 family 2 subfamily C member 9 (CYP2C9) small molecule antagonists: luciferase biochemical (cell-free) qHTS assay (AID 1645842; active means well fitted curve in the direction sought with a large enough effect in the repeat runs; an effect the other way counts as inactive or inconclusive; further: nearly all actives have a fitted effect of over 55% in size; further: potency means the concentration at half of the fitted maximal effect; on activity change, negative = inhibition: on the % scale 0 is the no-effect control and ±100 the full control effect). Summed up: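 Luminescence, after 20 min with luciferin detection reagent, reflected CYP2C9 turnover during a 1 h NADPH-driven reaction at 37C. Enzyme-substrate mix contained 0.4% bovine serum albumin and was preincubated with compound 10 min at room temperature.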

Chain of Cytochrome P450 3A4 (Homo sapiens) (P08684 whole entry, looked up): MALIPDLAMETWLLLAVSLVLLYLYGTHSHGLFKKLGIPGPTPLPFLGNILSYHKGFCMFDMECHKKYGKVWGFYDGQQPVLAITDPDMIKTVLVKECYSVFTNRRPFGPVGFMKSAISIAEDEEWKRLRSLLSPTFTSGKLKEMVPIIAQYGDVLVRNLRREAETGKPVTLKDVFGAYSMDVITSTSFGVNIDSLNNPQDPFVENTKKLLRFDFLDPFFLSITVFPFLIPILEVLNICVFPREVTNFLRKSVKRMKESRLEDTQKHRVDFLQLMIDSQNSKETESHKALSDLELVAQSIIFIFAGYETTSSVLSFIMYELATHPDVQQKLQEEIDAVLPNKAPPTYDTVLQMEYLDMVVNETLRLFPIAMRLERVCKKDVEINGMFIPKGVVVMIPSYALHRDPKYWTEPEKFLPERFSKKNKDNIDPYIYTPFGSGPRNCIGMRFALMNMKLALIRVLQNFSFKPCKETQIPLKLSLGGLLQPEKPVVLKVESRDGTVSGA
Chain of Cytochrome P450 2C9 (Homo sapiens) (P11712 whole entry, looked up): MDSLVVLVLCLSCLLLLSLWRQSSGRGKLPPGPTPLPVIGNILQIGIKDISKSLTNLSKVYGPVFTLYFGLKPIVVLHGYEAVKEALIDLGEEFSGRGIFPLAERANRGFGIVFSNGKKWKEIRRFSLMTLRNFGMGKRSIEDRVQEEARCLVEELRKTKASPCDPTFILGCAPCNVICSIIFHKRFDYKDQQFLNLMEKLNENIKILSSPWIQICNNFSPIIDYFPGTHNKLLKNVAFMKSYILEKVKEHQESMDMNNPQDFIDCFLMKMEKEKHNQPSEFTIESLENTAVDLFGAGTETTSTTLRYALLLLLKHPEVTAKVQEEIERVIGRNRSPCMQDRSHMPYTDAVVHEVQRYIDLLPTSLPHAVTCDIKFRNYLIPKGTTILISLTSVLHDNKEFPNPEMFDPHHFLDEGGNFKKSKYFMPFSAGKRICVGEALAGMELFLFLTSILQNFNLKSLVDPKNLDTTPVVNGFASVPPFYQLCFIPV
Chain of Cytochrome P450 2D6 (Homo sapiens) (P10635 whole entry, looked up): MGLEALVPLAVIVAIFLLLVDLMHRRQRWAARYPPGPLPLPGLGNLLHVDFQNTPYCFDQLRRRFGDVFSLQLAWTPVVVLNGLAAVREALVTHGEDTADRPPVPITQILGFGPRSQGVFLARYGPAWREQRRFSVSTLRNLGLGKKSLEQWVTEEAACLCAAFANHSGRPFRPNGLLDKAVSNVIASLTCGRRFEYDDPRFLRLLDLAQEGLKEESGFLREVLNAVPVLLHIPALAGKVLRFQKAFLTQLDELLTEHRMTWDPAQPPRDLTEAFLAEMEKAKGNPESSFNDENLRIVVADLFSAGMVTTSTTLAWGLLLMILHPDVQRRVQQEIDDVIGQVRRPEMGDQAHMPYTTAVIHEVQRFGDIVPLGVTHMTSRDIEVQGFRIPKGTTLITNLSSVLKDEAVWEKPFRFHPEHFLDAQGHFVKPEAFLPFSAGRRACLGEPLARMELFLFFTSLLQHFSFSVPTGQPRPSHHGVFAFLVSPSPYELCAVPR
Chain of Ubiquitin carboxyl-terminal hydrolase 1 (Homo sapiens) (O94782 whole entry, looked up): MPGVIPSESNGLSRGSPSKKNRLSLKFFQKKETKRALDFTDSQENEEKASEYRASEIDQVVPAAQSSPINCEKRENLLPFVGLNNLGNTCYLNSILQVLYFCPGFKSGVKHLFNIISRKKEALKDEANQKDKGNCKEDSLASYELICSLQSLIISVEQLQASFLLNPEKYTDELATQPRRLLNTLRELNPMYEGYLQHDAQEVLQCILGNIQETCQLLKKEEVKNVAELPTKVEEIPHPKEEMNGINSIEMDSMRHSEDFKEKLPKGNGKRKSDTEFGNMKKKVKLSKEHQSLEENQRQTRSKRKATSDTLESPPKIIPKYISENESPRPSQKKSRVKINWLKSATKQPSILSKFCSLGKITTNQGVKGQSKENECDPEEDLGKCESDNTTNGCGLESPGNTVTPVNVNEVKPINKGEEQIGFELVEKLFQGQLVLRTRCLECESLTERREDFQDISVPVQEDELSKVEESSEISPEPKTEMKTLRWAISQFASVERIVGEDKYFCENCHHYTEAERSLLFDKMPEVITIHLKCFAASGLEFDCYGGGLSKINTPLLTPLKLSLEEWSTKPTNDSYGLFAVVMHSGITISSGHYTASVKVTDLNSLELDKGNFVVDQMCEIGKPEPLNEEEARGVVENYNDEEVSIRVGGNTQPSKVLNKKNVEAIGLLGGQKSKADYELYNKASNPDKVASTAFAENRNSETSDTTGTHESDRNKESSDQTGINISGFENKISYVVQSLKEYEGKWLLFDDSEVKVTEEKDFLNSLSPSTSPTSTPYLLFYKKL
Chain of Catechol O-methyltransferase (Homo sapiens) (P21964 whole entry, looked up): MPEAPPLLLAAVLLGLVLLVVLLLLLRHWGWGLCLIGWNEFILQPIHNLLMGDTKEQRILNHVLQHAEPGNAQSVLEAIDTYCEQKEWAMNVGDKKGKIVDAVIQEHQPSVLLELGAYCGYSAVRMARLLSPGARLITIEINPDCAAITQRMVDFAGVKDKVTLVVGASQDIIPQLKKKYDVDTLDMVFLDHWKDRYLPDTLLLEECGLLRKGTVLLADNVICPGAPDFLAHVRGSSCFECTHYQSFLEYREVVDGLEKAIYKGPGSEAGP
Chain of Nicotinamide N-methyltransferase (Homo sapiens) (P40261 whole entry, looked up): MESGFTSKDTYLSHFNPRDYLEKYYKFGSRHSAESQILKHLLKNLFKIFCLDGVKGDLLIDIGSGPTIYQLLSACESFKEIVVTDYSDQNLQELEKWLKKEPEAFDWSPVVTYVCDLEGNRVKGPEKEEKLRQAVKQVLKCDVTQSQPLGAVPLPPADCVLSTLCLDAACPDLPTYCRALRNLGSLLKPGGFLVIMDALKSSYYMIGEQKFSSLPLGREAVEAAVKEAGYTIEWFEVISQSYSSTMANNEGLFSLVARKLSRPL

With `O=c1cc(-c2ccc(O)c(O)c2)oc2cc(O[C@@H]3O[C@H](CO)[C@@H](O)[C@H](O)[C@H]3O)cc(O)c12`, the Potency entry in test [1] was “inactive”.
Regarding `O=C(OC[C@H]1O[C@@H](OC(=O)c2cc(O)c(O)c(O)c2)[C@H](OC(=O)c2cc(O)c(O)c(O)c2)[C@@H](OC(=O)c2cc(O)c(O)c(O)c2)[C@@H]1OC(=O)c1cc(O)c(O)c(O)c1)c1cc(O)c(O)c(O)c1`, the Potency entry in test [2] was “inactive”. Moreover, the outcome in [3], in test [4] and in [5] was “inactive” in each case.
Take `O=C1CC(c2ccc(O)cc2)Oc2cc(O)cc(O)c21` (stereo not given): in test [6], the Potency entry was “inactive”. In addition, the outcome in test [7] is “inactive”.
In the case of `CC(C)=CCc1c2c(c3occ(-c4ccc(O)c(O)c4)c(=O)c3c1O)C=CC(C)(C)O2`, the Potency result in test [6] and in test [13] was “inactive” throughout. In addition, the Potency is 12.4 µM (active) in [8], 7.08 µM (active) in test [9] and 7.94 µM (active) in test [10]. The outcome in test [11] and in test [12] was “inactive” each time.
With `COc1cc(C(=O)O)ccc1NC(=O)[C@@H]1N[C@@H](CC(C)(C)C)[C@](C#N)(c2ccc(Cl)cc2F)[C@H]1c1cccc(Cl)c1F`, the Potency is 31.6 µM (active) in test [9], 5.62 µM (active) in test [10] and 34.1 µM (active) in test [16]. Further, the Potency entry in test [14] is “inactive”. Also, the activity in test [15] is -3.62%; in test [17] it was -47.6%; in [18], -14.4%.
On to `CN(C)c1cc(NC(=O)CNC(C)(C)C)c(O)c2c1C[C@H]1C[C@H]3[C@H](N(C)C)C(=O)C(C(N)=O)=C(O)[C@]3(O)C(=O)C1=C2O`, for which, in test [8], the Potency is 1.97 µM (active). Further, the Potency result in test [1] and in [2] was “inactive” each time.
Consider `CC1c2cccc(O)c2C(O)=C2C(=O)C3(O)C(O)=C(C(N)=O)C(=O)C(N(C)C)C3C(O)C21` (stereo not given), for which the Potency in test [9] was 282 µM (active). In addition, in test [10], the Potency entry was “inactive”.
As to `CCCCc1nn2c(=O)cc(COC(=O)c3ccc(NC(=O)c4ccccc4Cl)cc3)nc2s1`, the Potency in test [8] is 44.7 µM (active).
Turning to `CCOC(=O)c1ccc(CN(Cc2ccc(Br)cc2)S(=O)(=O)c2cccc(C(F)(F)F)c2)cc1`, the Potency result in test [8] was “inactive”.
On to `CC1COC2=C1C(=O)C(=O)c1c2ccc2c1CCCC2(C)C` (stereo not given), for which, in test [10], the Potency is 79.4 µM (active).
With `O=C1CC(c2ccc(O)cc2)Oc2ccccc21` (stereo not given), the Potency result in [6] was “inactive”.
Take `C=C[C@@](C)(O)CC[C@@H]1[C@@]2(C)CCCC(C)(C)[C@@H]2CC[C@@]1(C)O`: the outcome in test [7] is “inactive”.
As for `O=C(/C=C\n1cnc(-c2cc(C(F)(F)F)cc(C(F)(F)F)c2)n1)NNc1cnccn1`, the Potency in test [2] is 25.8 µM (active).
Turning to `COC1=C(OC)C(=O)C(C/C=C(\C)CC/C=C(\C)CC/C=C(\C)CC/C=C(/C)CC/C=C(\C)CC/C=C(\C)CC/C=C(\C)CC/C=C(\C)CC/C=C(\C)CCC=C(C)C)=C(C)C1=O`, the Potency result in test [19] is “inactive”.
As to `CCC[C@H](NC(=O)/C(C#N)=C/c1cccc(Br)n1)c1ccccc1`, the Potency in test [2] was 4.09 µM (active).
As to `C=CC(=O)N1CC/C(=C\c2ccc(F)c([N+](=O)[O-])c2)C(=O)/C(=C/c2ccc(F)c([N+](=O)[O-])c2)C1`, in test [1], the Potency is 1.78 µM (active).
For the compound `O=C(/C=C/c1ccc(CN(CCO)CCc2c[nH]c3ccccc23)cc1)NO`, the values for the activity in [15], in [17] and in test [18] were 18.9%, -12.8% and -2.68%, respectively. The Potency in [16] was 34.3 µM (active).
On to `CC(/C=C1\SC(=S)N(CC(=O)O)C1=O)=C\c1ccccc1`, for which the Potency entry in test [19] and in test [13] was “inactive” throughout. For the same compound, the outcome in [11] and in test [12] was “inactive” each time.
With `O=C(/C=C/c1cccnc1)NCCCCC1CCN(C(=O)c2ccccc2)CC1`, the Potency in test [14] is 16.9 µM (active); in test [20] it was 13.5 µM (active).
On to `Cn1cc(/C=C2\C(=O)Nc3cccnc32)c2ccccc21`, for which the Potency result in test [20] is “inactive”.
With `Cc1c(CN2CCN(C(=O)[C@H](C)O)CC2)sc2c(N3CCOCC3)nc(-c3cnc(N)nc3)nc12`, the Potency entry in test [14] and in test [20] was “inactive” throughout.
For the compound `NS(=O)(=O)c1ccc(Cc2c(-c3cccc(-c4ccccc4)c3)nn(-c3nc(C(=O)O)cs3)c2CC2CC2)cc1`, the Potency in [20] was 21.3 µM (active).
Take `C[C@H](CCC(=O)O)[C@H]1CC[C@H]2[C@@H]3[C@@H](O)C[C@@H]4C[C@H](O)CC[C@]4(C)[C@H]3CC[C@]12C`: in [14], the Potency entry is “inactive”.

Source of the values: PubChem BioAssay (NCATS).
